Test results: PubChem BioAssay (NCATS)
Results filed as inconclusive are left out. Entries that show only a call come without a potency. Calls of active or inactive are those of the source. Calls come from the whole dose curve; as a rule, active = well fitted inhibition curve with a large enough effect; inconclusive = small, poorly fitted or top-dose-only effect; inactive = flat fitted curve, though single readings scatter.

Legend:
[1] = target: Glutathione peroxidase 1 (Homo sapiens) (UniProt P07203); assay: Primary qHTS Assay for Inhibitors of Recombinant Selenoprotein Glutathione Peroxidase 1 (GPX1) (AID 1845191); note: nearly all actives have a fitted effect of over 65% in size
Chain of Glutathione peroxidase 1 (Homo sapiens) (P07203 whole entry, looked up): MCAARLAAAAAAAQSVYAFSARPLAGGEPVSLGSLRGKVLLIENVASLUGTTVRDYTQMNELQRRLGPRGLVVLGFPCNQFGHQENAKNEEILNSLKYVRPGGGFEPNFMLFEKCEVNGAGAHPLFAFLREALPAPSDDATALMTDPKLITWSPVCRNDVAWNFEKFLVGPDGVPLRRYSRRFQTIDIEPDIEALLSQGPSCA
Outline: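 GPX1 10 nM, GR 100 nM, GSH 1 mM, NADPH 0.5 mM, CHP 0.5 mM (final). 30-min cpd preincubation, RT. Ex340/Em450 read t=0, t=15 min.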

[2] = target: Phospholipid hydroperoxide glutathione peroxidase GPX4 (Homo sapiens) (UniProt P36969); assay: Primary qHTS Assay for Inhibitors of Recombinant Selenoprotein Glutathione Peroxidase 4 (GPX4) (AID 1845192); note: nearly all actives have a fitted effect of over 65% in size
Chain of Phospholipid hydroperoxide glutathione peroxidase GPX4 (Homo sapiens) (P36969 whole entry, looked up): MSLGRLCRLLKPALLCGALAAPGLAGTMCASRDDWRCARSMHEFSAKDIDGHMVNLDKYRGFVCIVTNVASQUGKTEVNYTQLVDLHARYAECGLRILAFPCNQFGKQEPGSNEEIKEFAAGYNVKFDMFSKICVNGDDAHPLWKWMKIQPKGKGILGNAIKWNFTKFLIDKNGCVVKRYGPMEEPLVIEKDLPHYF
Outline: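 qHTS, GR-coupled: GPX4 200 nM + cpd 30 min RT → GSH 1 mM, NADPH 0.5 mM, GR 100 nM → CHP 0.5 mM start; fluor 340/450 at t0 and t15 min; no-enzyme wells as control.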

[3] = target: Luciferin 4-monooxygenase (Photinus pyralis) (UniProt P08659); assay: Primary firefly luciferase (FLuc) qHTS assay for identification of artifact compounds. (AID 1845220); note: series mostly up to about 54 µM; nearly all actives have a fitted effect of over 60% in size
Outline: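 In this counter-screen for luciferase artifacts, test compounds met substrate (10 uM each luciferin and ATP) before 10 nM enzyme started the reaction. Light output was measured 5 min later.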

Compound | Potency [1] | Potency [2] | Potency [3]
COc1cc2nccc(Oc3ccc(NC(=O)Nc4ccc(F)cc4F)c(F)c3)c2cc1OC | inactive | inactive | –
C[C@]12CC[C@@H]3c4ccc(O)cc4CC[C@H]3[C@H]1[C@@H](O)[C@@H](O)[C@H]2O | inactive | inactive | –
COc1cc([C@@H]2c3cc4c(cc3[C@@H](O[C@@H]3O[C@@H]5CO[C@@H](C)O[C@@H]5[C@H](O)[C@@H]3O)[C@H]3COC(=O)[C@H]23)OCO4)cc(OC)c1O | inactive | inactive | –
Cc1nn(Cc2ccccc2Cl)c(C)c1CN(C)CC(O)COc1ccc(Cl)cc1 (stereo not given) | inactive | inactive | –
NCC1CCC(C(=O)O)CC1 (stereo not given) | inactive | inactive | –
CN1CCN2c3ncccc3Cc3ccccc3C2C1 (stereo not given) | inactive | inactive | –
Cc1ccc(C(=O)N(CCCN)[C@@H](c2nc3cc(Cl)ccc3c(=O)n2Cc2ccccc2)C(C)C)cc1 | inactive | inactive | –
CSc1cccc(Nc2ncc3cc(-c4c(Cl)cccc4Cl)c(=O)n(C)c3n2)c1 | inactive | inactive | –
COC(=O)Nc1ccc(-c2nc(N3CCOCC3)c3cnn(C4CCN(C(=O)OC)CC4)c3n2)cc1 | inactive | inactive | –
CC1CCN(c2cc(N3CCN(C)CC3)ccc2NC(=O)c2cc(C#N)c[nH]2)CC1 | inactive | inactive | inactive
CCCCCCCCCCCCCCCC(=O)O[C@H]1[C@@H](O)[C@@H](O)[C@@H]([C@H](NC(=O)[C@@H]2C[C@@H](CCC)CN2C)[C@H](C)Cl)O[C@@H]1SC | inactive | inactive | –
C[C@@H]1C[C@H]2[C@@H]3CCC4=CC(=O)C=C[C@]4(C)[C@@]3(F)[C@@H](O)C[C@]2(C)[C@@]1(O)C(=O)CO | inactive | inactive | –
